About 79,000 compounds went through this panel and 15% of them were active in at least one assay; those are over-represented in the sample as a whole. Activity calls are given as the source filed them. Rule as the data show it: active = growth inhibition above about 70%; inactive = the rest.
Tests used:
[1] = NCI Yeast Anticancer Drug Screen. Data for the rad52 strain (AID 147);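 also: 0% = growth of vehicle-treated control cultures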; conditions: S. cerevisiae rad52 mutant growth inhibition, hits give high values
Procedure, shortened: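 Screen used a yeast mutant impaired in DNA repair. After compound exposure, growth was measured. Values reflect inhibition compared with vehicle-treated cells.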

[2] = NCI Yeast Anticancer Drug Screen. Data for the wt1 strain (AID 149);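 also: 0% = growth of vehicle-treated wt1 cultures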; conditions: S. cerevisiae wt1 strain (SPY 50644) growth inhibition, hits give high values
Procedure, shortened: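 Using yeast strain wt1, compound-induced growth inhibition was determined against vehicle-treated cultures.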

[3] = NCI Yeast Anticancer Drug Screen. Data for the mgt1 strain (AID 153); conditions: S. cerevisiae mgt1 mutant growth inhibition, hits give high values
Procedure, shortened: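 Genetically defined yeast (mgt1) treated with compound; inhibition of growth expressed against vehicle-treated controls.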

[4] = NCI Yeast Anticancer Drug Screen. Data for the rad50 strain (AID 155);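 also: 0% = growth of vehicle-only cultures of the same strain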; conditions: S. cerevisiae rad50 strain growth inhibition, hits give high values
Procedure, shortened: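 Relative growth inhibition (compound vs vehicle) was measured in yeast with a defined repair-gene alteration.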

[5] = NCI Yeast Anticancer Drug Screen. Data for the mec2-1 strain (AID 157); conditions: S. cerevisiae mec2-1 strain, hits give high values
Procedure, shortened: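 Readout is yeast growth inhibition, normalised to vehicle-treated controls, in the mec2-1 strain exposed to compound.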

[6] = NCI Yeast Anticancer Drug Screen. Data for the rad14 strain (AID 159);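 also: 0% = growth of vehicle-treated control cultures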; conditions: S. cerevisiae rad14 strain growth inhibition, hits give high values
Procedure, shortened: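 Screen for anticancer potential: a yeast strain altered in DNA damage repair is grown with compound, and reduced growth is quantified against vehicle controls.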

[7] = NCI Yeast Anticancer Drug Screen. Data for the sgs1 mgt1 strain (AID 161);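 also: 0% = growth of cultures given vehicle only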; conditions: S. cerevisiae sgs1 mgt1 strain, hits give high values
Procedure, shortened: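 This yeast growth screen uses a strain with defined DNA-repair lesions; compound-treated growth is compared with vehicle-treated growth.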

[8] = NCI Yeast Anticancer Drug Screen. Data for the CLN2oe strain (AID 163);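 also: 0% = growth of vehicle-only control cultures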; conditions: S. cerevisiae CLN2oe strain, hits give high values
Procedure, shortened: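 Values reflect how much compound exposure reduced yeast growth, referenced to vehicle-exposed cells. Assay organism is a strain with a defined genetic change affecting cell-cycle control.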

[9] = NCI Yeast Anticancer Drug Screen. Data for the cln2 rad14 strain (AID 165);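 also: 0% = growth equal to vehicle treated cultures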; conditions: S. cerevisiae cln2 rad14 strain, hits give high values
Procedure, shortened: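 Relative to vehicle controls, growth inhibition of compound-treated cln2 rad14 yeast was recorded.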

[10] = NCI Yeast Anticancer Drug Screen. Data for the bub3 strain (AID 167); conditions: S. cerevisiae bub3 mutant strain, hits give high values
Procedure, shortened: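 Screening used yeast with an engineered genetic alteration affecting cell cycle control. Compound-exposed cultures were compared with vehicle cultures, and reduced growth was taken as inhibition.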

[11] = NCI Yeast Anticancer Drug Screen. Data for the wt2 strain (AID 169);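 also: 0% = growth of vehicle-treated yeast cultures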; conditions: S. cerevisiae wt2 strain growth inhibition, hits give high values
Procedure, shortened: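 Values express reduction in yeast growth under compound treatment, referenced to vehicle-treated cells.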

[12] = NCI Yeast Anticancer Drug Screen. Data for the mlh1 strain (AID 171);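 also: 0% = growth of vehicle-treated control cultures of the same strain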; conditions: S. cerevisiae mlh1 strain growth inhibition, hits give high values
Procedure, shortened: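 Steps: expose the defined-mutant yeast strain to compound; expose a parallel culture to vehicle; measure growth; express compound effect as inhibition relative to the vehicle culture.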

[13] = NCI Yeast Anticancer Drug Screen. Data for the sgs1 strain (AID 173);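 also: 0% = growth of vehicle-only control cultures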; conditions: S. cerevisiae sgs1 mutant, hits give high values
Procedure, shortened: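 Treat defined-mutant yeast with compound; measure growth; calculate inhibition relative to vehicle-treated cells.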

[14] = NCI Yeast Anticancer Drug Screen. Data for the mlh1 rad18 strain (AID 175); conditions: S. cerevisiae mlh1 rad18 strain growth inhibition, hits give high values
Procedure, shortened: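 Test agents were incubated with a yeast strain of defined genotype (DNA damage repair defect). Inhibition of growth was derived by comparison with vehicle-exposed cultures.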

[15] = NCI Yeast Anticancer Drug Screen. Data for the rad18 strain (AID 177); conditions: S. cerevisiae rad18 mutant growth inhibition, hits give high values
Procedure, shortened: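 A genetically defined yeast mutant impaired in DNA damage repair was treated with test compounds, then its growth was measured against cultures receiving vehicle alone.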

[16] = NCI Yeast Anticancer Drug Screen. Data for the rad50EPP+ strain (AID 151);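 also: 0% = growth of vehicle-treated control cultures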; conditions: S. cerevisiae rad50 mutant strain, hits give high values
Procedure, shortened: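 Exposing the rad50EPP+ strain to each compound, growth was compared with vehicle-only cultures to give inhibition.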

[17] = at 5.0 µM (retest, dose inferred, filed as 0.5)
[18] = at 50.0 µM (retest, dose inferred, filed as 5.0)

Measured: growth inhibition

CNC1C(OC2C(OC3C(O)C(O)C(N=C(N)N)C(O)C3N=C(N)N)OC(C)C2(O)CO)OC(CO)C(O)C1O (stereo unspecified)
active: [4]; at 50.0 µM 91.3% | [5]; at 50.0 µM 93.5% | [7]; at 50.0 µM 91.8% | [9]; at 50.0 µM 81.8% | [10]; at 50.0 µM 93.5% | [14]; at 50.0 µM 93.1%
inactive: [1]; at 1.2 µM -3% | [1]; at 3.7 µM 1% | [1]; at 11.0 µM 2% | [1]; at 33.0 µM 28% | [1]; at 100.0 µM -7% | [2]; at 1.2 µM 4% | [2]; at 3.7 µM -4% | [2]; at 11.0 µM -4% | [2]; at 33.0 µM 10% | [2]; at 100.0 µM -4% | [3]; at 1.2 µM 0% | [3]; at 3.7 µM 7% | [3]; at 11.0 µM -6% | [3]; at 33.0 µM 17% | [3]; at 100.0 µM -9% | [4]; at 1.2 µM -2% | [4]; at 3.7 µM 7% | [4]; [17] -19% | [4]; at 11.0 µM 4% | [4]; at 33.0 µM 31% | [4]; [18] -6% | [4]; at 100.0 µM -11% | [5]; at 1.2 µM -2% | [5]; at 3.7 µM -1% | [5]; [17] -15% | [5]; at 11.0 µM -3% | [5]; at 33.0 µM 10% | [5]; [18] 19% | [5]; at 100.0 µM -3% | [6]; at 1.2 µM -2% | [6]; at 3.7 µM 4% | [6]; at 11.0 µM -2% | [6]; at 33.0 µM 32% | [6]; at 100.0 µM -9% | [7]; [17] 19% | [7]; [18] -6% | [8]; at 1.2 µM -7% | [8]; at 3.7 µM -6% | [8]; at 11.0 µM -2% | [8]; at 33.0 µM 16% | [8]; at 100.0 µM -12% | [9]; [17] 11% | [9]; [18] 59% | [10]; at 1.2 µM -2% | [10]; at 3.7 µM -1% | [10]; [17] 5% | [10]; at 11.0 µM 12% | [10]; at 33.0 µM 45% | [10]; [18] 2% | [10]; at 100.0 µM -9% | [11]; at 1.2 µM -3% | [11]; at 3.7 µM 0% | [11]; at 11.0 µM -1% | [11]; at 33.0 µM 34% | [11]; at 100.0 µM -6% | [12]; at 1.2 µM -2% | [12]; at 3.7 µM -4% | [12]; at 11.0 µM 2% | [12]; at 33.0 µM 11% | [12]; at 100.0 µM 10% | [13]; at 1.2 µM -1% | [13]; at 3.7 µM 1% | [13]; at 11.0 µM 2% | [13]; at 33.0 µM 35% | [13]; at 100.0 µM 46% | [14]; [17] 12% | [14]; [18] 7% | [15]; at 1.2 µM 1% | [15]; at 3.7 µM 10% | [15]; at 11.0 µM 5% | [15]; at 33.0 µM 35% | [15]; at 100.0 µM -12%

CC1=C(C)Cc2c(O)ccc(O)c2C1
active: [4]; [18] 99% | [4]; at 50.0 µM 94.5% | [4]; at 100.0 µM 93% | [5]; [18] 99% | [7]; [18] 98% | [9]; [18] 98% | [10]; [17] 94% | [10]; [18] 99% | [10]; at 50.0 µM 83% | [14]; [18] 99% | [14]; at 50.0 µM 93.2% | [15]; at 100.0 µM 93%
inactive: [1]; at 1.2 µM 1% | [1]; at 3.7 µM 12% | [1]; at 11.0 µM 25% | [1]; at 33.0 µM 20% | [1]; at 100.0 µM 61% | [2]; at 1.2 µM -1% | [2]; at 3.7 µM -3% | [2]; at 11.0 µM -3% | [2]; at 33.0 µM -3% | [2]; at 100.0 µM -20% | [16]; at 1.2 µM 20% | [16]; at 3.7 µM 46% | [16]; at 11.0 µM 67% | [16]; at 33.0 µM 43% | [16]; at 100.0 µM 58% | [4]; at 1.2 µM 1% | [4]; at 3.7 µM 17% | [4]; [17] -9% | [4]; at 11.0 µM 38% | [4]; at 33.0 µM 33% | [5]; at 1.2 µM -3% | [5]; at 3.7 µM -3% | [5]; [17] 30% | [5]; at 11.0 µM -3% | [5]; at 33.0 µM -4% | [5]; at 50.0 µM 45.8% | [5]; at 100.0 µM 20% | [7]; [17] 5% | [7]; at 50.0 µM 33.8% | [8]; at 1.2 µM -10% | [8]; at 3.7 µM -8% | [8]; at 11.0 µM -7% | [8]; at 33.0 µM -11% | [8]; at 100.0 µM 33% | [9]; [17] 31% | [9]; at 50.0 µM 48.9% | [10]; at 1.2 µM -3% | [10]; at 3.7 µM -5% | [10]; at 11.0 µM -4% | [10]; at 33.0 µM 3% | [10]; at 100.0 µM 63% | [11]; at 1.2 µM -12% | [11]; at 3.7 µM -6% | [11]; at 11.0 µM -4% | [11]; at 33.0 µM 3% | [11]; at 100.0 µM -4% | [12]; at 1.2 µM -1% | [12]; at 3.7 µM 5% | [12]; at 11.0 µM 12% | [12]; at 33.0 µM 6% | [12]; at 100.0 µM 44% | [13]; at 1.2 µM -21% | [13]; at 3.7 µM -5% | [13]; at 11.0 µM -9% | [13]; at 33.0 µM 7% | [13]; at 100.0 µM 67% | [14]; [17] 52% | [15]; at 1.2 µM 0% | [15]; at 3.7 µM 10% | [15]; at 11.0 µM 18% | [15]; at 33.0 µM 14%

c1ccc2c(c1)sc1cc3ccncc3cc12
inactive: [1]; at 1.2 µM -2% | [1]; at 3.7 µM 7% | [1]; at 11.0 µM 17% | [2]; at 1.2 µM -7% | [2]; at 3.7 µM -4% | [2]; at 11.0 µM -9% | [2]; at 33.0 µM 17% | [3]; at 1.2 µM -2% | [3]; at 3.7 µM -3% | [3]; at 11.0 µM -2% | [3]; at 33.0 µM 11% | [4]; at 1.2 µM -6% | [4]; at 3.7 µM 7% | [4]; at 11.0 µM 29% | [5]; at 1.2 µM 1% | [5]; at 3.7 µM -1% | [5]; [17] 15% | [5]; at 11.0 µM 11% | [5]; at 33.0 µM 8% | [6]; at 1.2 µM 2% | [6]; at 3.7 µM 7% | [6]; at 11.0 µM 16% | [6]; at 33.0 µM 36% | [7]; [17] 12% | [8]; at 1.2 µM -2% | [8]; at 3.7 µM 0% | [8]; at 11.0 µM 7% | [8]; at 33.0 µM 26% | [9]; [17] 16% | [10]; at 1.2 µM -12% | [10]; at 3.7 µM -7% | [10]; [17] -4% | [10]; at 11.0 µM 0% | [10]; at 33.0 µM 19% | [11]; at 1.2 µM -4% | [11]; at 3.7 µM -2% | [11]; at 11.0 µM -3% | [11]; at 33.0 µM 10%
active: [1]; at 33.0 µM 94% | [1]; at 100.0 µM 98% | [2]; at 100.0 µM 94% | [3]; at 100.0 µM 94% | [4]; [17] 93% | [4]; at 33.0 µM 89% | [4]; [18] 94% | [4]; at 50.0 µM 97.7% | [4]; at 100.0 µM 98% | [5]; [18] 96% | [5]; at 50.0 µM 98.2% | [5]; at 100.0 µM 89% | [6]; at 100.0 µM 97% | [7]; [18] 93% | [7]; at 50.0 µM 98.1% | [8]; at 100.0 µM 91% | [9]; [18] 96% | [9]; at 50.0 µM 96.2% | [10]; [18] 95% | [10]; at 50.0 µM 97.3% | [10]; at 100.0 µM 94% | [11]; at 100.0 µM 91%

From PubChem BioAssay (NCI)
